Drawing on PubChem BioAssay (NCI), this text covers growth for 16 compounds.

Common to all, as to assay: NCI-60 one-dose screen, 48 h (100 = growth as untreated, 0 = no growth, -100 = all killed)
Holding throughout (conditions): 10 µM unless noted

In assay [1] the test system is HCT-15 colon.
The subject of assay [2] is HT29 colon.
The test system of assay [3] is SNB-75 CNS.
Assay [4] deals with SNB-19 CNS.
Assay [5] concerns U251 CNS.
For assay [6], the system named is PC-3 prostate.
The subject of assay [7] is SK-MEL-5 melanoma.
The subject of assay [8] is UACC-62 melanoma.
Assay [9] has as its system LOX IMVI melanoma.
In assay [10] the test system is SK-MEL-28 melanoma.
Assay [11] relates to SK-MEL-2 melanoma.
Assay [12] has as its system EKVX NSCLC.
For assay [13], the system named is UO-31 renal.
Assay [14] relates to CAKI-1 renal.
For assay [15], the system named is A498 renal.
The subject of assay [16] is CCRF-CEM leukemia.
The subject of assay [17] is MOLT-4 leukemia.
Assay [18] deals with SN12C renal.
Assay [19] has as its system TK-10 renal.
Assay [20] concerns ACHN renal.

About 83,000 compounds went through this panel and 20% of them were active in at least one assay; those are over-represented in the sample as a whole.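 Values shown are percent growth following 48 h exposure of cells in 96-well plates to a single concentration of compound; below 10 was considered active.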 Values without a mark were called inactive. Active and inactive are the calls of the source.

Consider `CCCCCCCCCCCCCCCC(=O)OC[C@@]1(O)C[C@@]23CC[C@@H]4C(C)(C)CCC[C@@]4(C)[C@@H]2CC[C@H]1C3`, for which the growth in [1] was 97.9%; in assay [2], 92.2%; in assay [3], 112%; in assay [4] it was 102%; in assay [5], 95.8%; in assay [6], 94.8%. Further, the growth was 98.3% in assay [7]; 85.8% in assay [8]; 93.4% in [9]; 121% in [10]; 105% in assay [11]; 109% in assay [12]. Besides, the growth in assay [13] is 84.7%; in assay [14], 74.2%; in [15], 97.7%; in assay [16], 43.2%; in [17], 57.3%.

For the compound `CCOC(=O)c1cnc2c(cnn2CC)c1NN=C(C)C`, the growth in [1] was 86%; in assay [2], 84.7%; in assay [3], 69%; in assay [4], 87.6%; in assay [5] it was 90.4%; in assay [6], 98.4%. The growth in assay [7] is 90.4%; in assay [8], 79.3%; in assay [9], 90.7%; in assay [10], 113%; in assay [11] it was 40%; in assay [18], 105%. The growth was 68.4% in [13]; 87.3% in assay [19]; 84.1% in assay [20]; 100% in assay [14]; 68% in [15]; 92% in assay [16]. Moreover, the growth in [17] was 81%.

Take `O=C1Nc2c(ccc(Cl)c2Cl)/C1=C/c1ccc(F)cc1`: the growth is 80.6% in assay [1]; 91% in [2]; 76.1% in [3]; 73.5% in [4]; 92.8% in assay [5]; 79.3% in [6]. For the same compound, the growth in assay [7] is 86.8%; in [8] it was 79.6%; in assay [9], 81.2%; in assay [10] it was 115%; in assay [11], 5.62% (active); in assay [18], 98.3%. For the same compound, the growth in [13] is 71.9%; in [19] it was 109%; in [20] it was 85.9%; in assay [14] it was 38%; in [15], 92.5%; in [16] it was 93.5%. Further, in [17], the growth was 76%.

For `C1=C2CNCC3=Cc4ccc5ccccc5c4OC23Oc2c1ccc1ccccc21`, the growth in assay [1] is 21.7%; in [2], 19.1%; in assay [3], 34.5%; in assay [4], 59.6%; in [5] it was 38.9%; in [6], 39.1%. Also, the growth is 35.6% in assay [7]; 25.6% in [8]; 18.9% in [9]; 46.7% in [10]; 51.9% in assay [11]; 63.2% in assay [18]. For the same compound, the growth in assay [13] is 36.3%; in [19], 89.7%; in [20], 37.2%; in assay [14] it was 31.1%; in [16] it was 43.3%; in [17], 45.8%.

With `NC(=O)c1cccc(-c2ccccc2N2CCCCC2)c1`, the growth in [1] is 101%; in [2], 95.2%; in assay [3] it was 99.7%; in assay [4], 93%; in assay [5], 98.3%; in [6] it was 83.9%. Moreover, the growth in assay [7] was 100%; in assay [8], 85%; in assay [9] it was 98.5%; in [10] it was 98.6%; in [11], 103%; in [18], 93.6%. Moreover, the growth is 82.4% in assay [13]; 103% in assay [19]; 95.3% in assay [20]; 83% in assay [14]; 95.3% in assay [15]; 89.7% in [16]. In [17], the growth was 91.1%.

Turning to `O=C(Cc1ccc(/C=C/C(=O)c2ncc[nH]2)cc1)Nc1ccc(C(F)(F)F)cc1`, the growth in [1] was -51.6% (active); in assay [2] it was -32.5% (active); in [3] it was 43.6%; in assay [4], 15.3%; in assay [5] it was -88.8% (active); in [6] it was 36.6%. In addition, the growth in assay [7] was 47.7%; in assay [8] it was 46.5%; in assay [9], -80% (active); in assay [10] it was 67.3%; in assay [11], 100%; in assay [18], 29.5%. The growth in [13] was -41.7% (active); in assay [19] it was 87.5%; in assay [20] it was 56%; in [14] it was 68.7%; in assay [16], -9.03% (active); in assay [17], 6.36% (active).

On to `CCCCCCCCCCCC(=O)C(CCCCCCCCCC)C(=O)Nc1ccccc1` (stereo not drawn), for which the growth in assay [1] is 115%; in assay [2], 94.7%; in assay [3], 101%; in assay [4], 101%; in assay [5] it was 99.4%; in [6], 92.6%. For the same compound, the growth is 97.9% in [7]; 91.5% in assay [8]; 93.5% in [9]; 108% in assay [10]; 98.8% in [11]; 108% in [12]. Also, the growth in assay [13] was 86.1%; in assay [19], 95.1%; in assay [20], 100%; in assay [14], 97%; in [16], 103%; in [17], 89.3%.

`Cc1cn(-c2cc(C(=O)Nc3cccc(C#Cc4cccc5[nH]nc(N)c45)c3)cc(C(F)(F)F)c2)cn1`: the growth is 57.4% in assay [1]; 18.5% in assay [2]; 65.8% in [3]; 76.2% in [4]; 54.9% in [5]; 75.3% in [6]. In addition, the growth in assay [7] was 24.2%; in assay [8], 12.2%; in assay [9], 11%; in [10] it was 15.8%; in assay [11] it was 5.21% (active); in assay [12], 68%. In addition, the growth in [13] was 30.2%; in assay [19], 58.5%; in assay [20], 30.3%; in assay [14], 79.6%; in assay [16], 47.4%; in assay [17], 36.5%.

On to `O=C(Nc1ccc2cc3ccc(NC(=O)N4CCCCCC4)cc3nc2c1)N1CCCCCC1`, for which the growth in assay [1] was -47.4% (active); in [2], -36.2% (active); in assay [3] it was -88.4% (active); in [4], 1.3% (active); in [5] it was -58.8% (active); in [6], 5.93% (active). For the same compound, the growth in assay [7] is -94.4% (active); in assay [8] it was -66.6% (active); in assay [9] it was -85% (active); in assay [10] it was -82.1% (active); in assay [11] it was -69% (active); in assay [12], -41% (active). In addition, the growth was -85.4% (active) in assay [13]; -62.3% (active) in assay [19]; -93.6% (active) in assay [20]; -64.7% (active) in assay [14]; 8.09% (active) in assay [16]; -21.2% (active) in assay [17].

Turning to `NC(=S)N/N=C(\c1ccc(Cl)cc1)C1CC1`, the growth in [1] was 84.3%; in [2], 50.6%; in assay [3], 83.7%; in assay [4] it was 104%; in assay [5] it was 92.1%; in [6] it was 77.9%. Besides, the growth is 89.1% in assay [7]; 87.3% in assay [8]; 94.2% in assay [9]; 98.7% in [10]; 106% in [11]; 69.8% in [12]. Also, the growth was 58.7% in assay [13]; 102% in assay [19]; 88.4% in assay [20]; 81.1% in [14]; 63.2% in assay [16]; 46.9% in assay [17].

With `Cc1cc(C)n(Nc2nc3ccccc3[nH]c2=O)c(=O)c1C#N`, the growth in assay [1] is 102%; in assay [2] it was 110%; in assay [3], 79.5%; in assay [4], 93.1%; in assay [5] it was 95.4%; in assay [6] it was 94.8%. Moreover, the growth is 95.3% in assay [7]; 94.8% in assay [8]; 91.5% in assay [9]; 104% in assay [10]; 108% in assay [11]; 88.2% in [12]. Moreover, the growth is 78.8% in [13]; 111% in assay [19]; 94.1% in assay [20]; 89.9% in assay [14]; 109% in [16]; 96.7% in assay [17].

Regarding `Nc1c(C(=O)Nc2ccc(Cl)cc2)cc(-c2nc3ccccc3s2)c(=O)n1NS(=O)(=O)c1ccc(Cl)cc1`, the growth in [1] was 96.7%; in assay [2], 104%; in assay [3], 84.1%; in assay [4], 99.8%; in assay [5], 104%; in assay [6], 104%. For the same compound, the growth is 96.4% in assay [7]; 89.8% in [8]; 99.3% in assay [9]; 109% in assay [10]; 102% in assay [11]; 85.8% in [12]. Also, the growth was 85.9% in [13]; 147% in assay [19]; 103% in [20]; 86.4% in assay [14]; 97.6% in [16]; 91.5% in assay [17].

Take `Clc1nc(Nc2ccccc2)nc(Nc2ccccc2)n1`: the growth was 100% in [1]; 116% in assay [2]; 105% in assay [3]; 104% in [4]; 110% in assay [5]; 99.5% in assay [6]. Also, the growth in assay [7] was 99.8%; in assay [8], 96.3%; in assay [9], 94.1%; in assay [10] it was 112%; in assay [11], 106%; in assay [12], 106%. In addition, the growth was -80.6% (active) in assay [13]; 122% in assay [19]; 98.9% in assay [20]; 86.5% in assay [14]; 91.7% in assay [16]; 86.3% in [17].

On to `C=C(C)[C@@H]1CC[C@]2(C=O)CC[C@]3(C)[C@H](CC[C@@H]4[C@@]5(C)CCCNC(C)(C)[C@@H]5CC[C@]43C)[C@@H]12`, for which the growth was 34.3% in assay [1]; 14% in assay [2]; 110% in assay [3]; 84.6% in assay [4]; 50.4% in assay [5]; 48% in [6]. The growth is 66% in assay [7]; 69.9% in assay [8]; 84.9% in assay [9]; 96.7% in [10]; 89.5% in assay [11]; 96.6% in assay [12]. Besides, the growth in assay [13] is 69%; in assay [20], 88.1%; in assay [14], 89.4%; in assay [16], 59.7%.

Consider `N#CSCC1CC(O)(c2ccccc2)C(c2ccccc2)C(c2ccc(F)cc2)O1` (stereo not drawn), for which the growth in assay [1] is 42.6%; in [2], 0.506% (active); in assay [3] it was 62.6%; in assay [4], 76.8%; in assay [5] it was 32.4%; in assay [6], 15.9%. Moreover, the growth in assay [7] was 57.3%; in assay [8], 41.2%; in assay [9], -1.61% (active); in assay [10], -15.5% (active); in [11], 53.6%; in [18], -26.9% (active). Moreover, the growth was 11.2% in assay [13]; 0.365% (active) in assay [19]; 25.2% in assay [20]; 15.2% in [14]; 12.2% in [16]; -22% (active) in assay [17].

With `FC(F)(F)c1cccc(Nc2ccccc2)c1`, the growth in assay [1] was 99.4%; in assay [2], 105%; in [3], 94.7%; in [4] it was 98.2%; in assay [5], 97.7%; in [6], 102%. The growth in assay [7] is 103%; in assay [8] it was 96.5%; in assay [9] it was 98.7%; in [10] it was 102%; in assay [11], 88.7%; in [18], 101%. The growth in assay [13] is 97.6%; in assay [19], 94%; in assay [20], 99.6%; in [14], 97.5%; in [16], 109%; in assay [17], 89.9%.
